# Substitutions are numbered along the chain they refer to.
# Assays:
# Test in all cases: yeast three-hybrid, YBZ-1, SC-Leu-His + 0.5 mM 3-AT, 4 days
# Details in all cases: tags: N-Gal4 AD-HA kept; label: inside an RPR1-promoter hybrid RNA with tandem MS2 sites; ssRNA
# PUM1 PUF domain R1-RGM = PUM1 PUF domain R1-RGM (Homo sapiens, UniProt Q14671 828-1176, S863R;R864G;Q867M)
# How it was run: (§1)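 The interaction score is the log change in how often each variant appears, from input to selection. Frequencies came from PCR-amplified, Illumina-sequenced repeat regions of Pumilio-1 PUF domain libraries grown in strain YBZ-1 (LexA–MS2 coat fusion, HIS3 reporter) alongside matching RNA elements. Input plates were SC-Leu and selection plates were SC-Leu-His + 0.5 mM 3-AT, each for four days, and the log2 calculation used a pseudocount of 1 where a variant was absent.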
# PUM1 PUF domain R1-NIG = PUM1 PUF domain R1-NIG (Homo sapiens, UniProt Q14671 828-1176, S863N;R864I;Q867G)
# How it was run: as §1
# PUM1 PUF domain R1-GRR = PUM1 PUF domain R1-GRR (Homo sapiens, UniProt Q14671 828-1176, S863G;Q867R)
# How it was run: as §1
# PUM1 PUF domain R3-LFV = PUM1 PUF domain R3-LFV (Homo sapiens, UniProt Q14671 828-1176, C935L;R936F;Q939V)
# How it was run: as §1
# PUM1 PUF domain R3-LRS = PUM1 PUF domain R3-LRS (Homo sapiens, UniProt Q14671 828-1176, C935L;Q939S)
# How it was run: as §1
# PUM1 PUF domain R5-KFA = PUM1 PUF domain R5-KFA (Homo sapiens, UniProt Q14671 828-1176, C1007K;R1008F;Q1011A)
# PUM1 PUF domain R5-KFA, sequence (Q14671 828-1176 C1007K/R1008F/Q1011A): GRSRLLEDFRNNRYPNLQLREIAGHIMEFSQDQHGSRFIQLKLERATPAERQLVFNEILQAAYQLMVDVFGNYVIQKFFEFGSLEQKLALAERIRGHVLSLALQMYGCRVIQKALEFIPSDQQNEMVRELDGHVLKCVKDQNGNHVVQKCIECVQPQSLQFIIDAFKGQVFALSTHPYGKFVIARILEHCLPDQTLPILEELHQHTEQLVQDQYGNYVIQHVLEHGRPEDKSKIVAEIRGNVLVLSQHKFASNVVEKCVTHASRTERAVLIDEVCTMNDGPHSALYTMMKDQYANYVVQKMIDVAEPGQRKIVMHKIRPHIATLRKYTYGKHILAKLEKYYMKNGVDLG
# How it was run: as §1
# PUM1 PUF domain R6-CYR = molecular target: T1, PUM1 PUF domain R6-CYR (Homo sapiens, UniProt Q14671 828-1176, N1043C;Q1047R)
# T1 sequence: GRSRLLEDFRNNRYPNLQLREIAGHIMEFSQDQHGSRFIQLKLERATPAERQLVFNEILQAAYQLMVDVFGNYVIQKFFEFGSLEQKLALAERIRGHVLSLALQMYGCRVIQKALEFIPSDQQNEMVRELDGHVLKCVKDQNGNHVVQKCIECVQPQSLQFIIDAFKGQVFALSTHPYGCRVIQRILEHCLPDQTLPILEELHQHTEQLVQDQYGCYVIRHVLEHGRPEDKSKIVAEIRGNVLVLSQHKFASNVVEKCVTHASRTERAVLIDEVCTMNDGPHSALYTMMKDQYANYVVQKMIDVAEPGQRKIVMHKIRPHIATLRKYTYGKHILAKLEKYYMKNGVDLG
# How it was run: as §1
# PUM1 PUF domain R8-YWR = PUM1 PUF domain R8-YWR (Homo sapiens, UniProt Q14671 828-1176, N1122Y;Y1123W;Q1126R)
# How it was run: as §1
# PUM1 PUF domain R6-RFR = molecular target: T2, PUM1 PUF domain R6-RFR (Homo sapiens, UniProt Q14671 828-1176, N1043R;Y1044F;Q1047R)
# T2 sequence: T1 sequence with C216R, Y217F
# How it was run: as §1
# PUM1 PUF domain R8-TYR = PUM1 PUF domain R8-TYR (Homo sapiens, UniProt Q14671 828-1176, N1122T;Q1126R)
# How it was run: as §1
# PUM1 PUF domain R8-TFK = PUM1 PUF domain R8-TFK (Homo sapiens, UniProt Q14671 828-1176, N1122T;Y1123F;Q1126K)
# How it was run: as §1
# PUM1 PUF domain R6-SWK = molecular target: T3, PUM1 PUF domain R6-SWK (Homo sapiens, UniProt Q14671 828-1176, N1043S;Y1044W;Q1047K)
# T3 sequence: T1 sequence with C216S, Y217W, R220K
# How it was run: as §1
# PUM1 PUF domain R3-SPS = PUM1 PUF domain R3-SPS (Homo sapiens, UniProt Q14671 828-1176, C935S;R936P;Q939S)
# How it was run: as §1
# PUM1 PUF domain R5-FRD = PUM1 PUF domain R5-FRD (Homo sapiens, UniProt Q14671 828-1176, C1007F;Q1011D)
# How it was run: as §1
# PUM1 PUF domain R8-RRI = PUM1 PUF domain R8-RRI (Homo sapiens, UniProt Q14671 828-1176, N1122R;Y1123R;Q1126I)
# How it was run: as §1
# PUM1 PUF domain R6-RHR = molecular target: T4, PUM1 PUF domain R6-RHR (Homo sapiens, UniProt Q14671 828-1176, N1043R;Y1044H;Q1047R)
# T4 sequence: T1 sequence with C216R, Y217H
# How it was run: as §1
# PUM1 PUF domain R1-GQK = PUM1 PUF domain R1-GQK (Homo sapiens, UniProt Q14671 828-1176, S863G;R864Q;Q867K)
# How it was run: as §1
# PUM1 PUF domain R1-KYS = PUM1 PUF domain R1-KYS (Homo sapiens, UniProt Q14671 828-1176, S863K;R864Y;Q867S)
# How it was run: as §1
# PUM1 PUF domain R3-RAY = PUM1 PUF domain R3-RAY (Homo sapiens, UniProt Q14671 828-1176, C935R;R936A;Q939Y)
# How it was run: as §1
# PUM1 PUF domain R8-HYL = PUM1 PUF domain R8-HYL (Homo sapiens, UniProt Q14671 828-1176, N1122H;Q1126L)
# How it was run: as §1
sequence,measurement,setting,value
GGCUAGAACUAGUGGAUCCCCCGGCGCCCGGCGGCUCGAGCCCGGGUAAGUGUAAAUUGUCUGCAUGCCGCCGGGCGCCAUGCCUGCAGGUCGACUCUAGAAAACAUG,binding signal,PUM1 PUF domain R1-RGM,2.74 log2 enrichment (interaction score)
same,binding signal,PUM1 PUF domain R1-NIG,3.06 log2 enrichment (interaction score)
same,binding signal,PUM1 PUF domain R1-GRR,2.59 log2 enrichment (interaction score)
GGCUAGAACUAGUGGAUCCCCCGGCGCCCGGCGGCUCGAGCCCGGGUAAGUGUAACUAGUCUGCAUGCCGCCGGGCGCCAUGCCUGCAGGUCGACUCUAGAAAACAUG,binding signal,PUM1 PUF domain R3-LFV,2.66 log2 enrichment (interaction score)
GGCUAGAACUAGUGGAUCCCCCGGCGCCCGGCGGCUCGAGCCCGGGUAAGUGUAAGUAGUCUGCAUGCCGCCGGGCGCCAUGCCUGCAGGUCGACUCUAGAAAACAUG,binding signal,PUM1 PUF domain R3-LFV,5.59 log2 enrichment (interaction score)
same,binding signal,PUM1 PUF domain R3-LRS,4.15 log2 enrichment (interaction score)
GGCUAGAACUAGUGGAUCCCCCGGCGCCCGGCGGCUCGAGCCCGGGUAAGUGUAAAUAGUCUGCAUGCCGCCGGGCGCCAUGCCUGCAGGUCGACUCUAGAAAACAUG,binding signal,PUM1 PUF domain R5-KFA,4.26 log2 enrichment (interaction score)
same,binding signal,PUM1 PUF domain R6-CYR,5.11 log2 enrichment (interaction score)
same,binding signal,PUM1 PUF domain R8-YWR,4.66 log2 enrichment (interaction score)
same,binding signal,PUM1 PUF domain R6-RFR,3.75 log2 enrichment (interaction score)
same,binding signal,PUM1 PUF domain R8-TYR,4.56 log2 enrichment (interaction score)
same,binding signal,PUM1 PUF domain R8-TFK,2.11 log2 enrichment (interaction score)
same,binding signal,PUM1 PUF domain R6-SWK,6.97 log2 enrichment (interaction score)
same,binding signal,PUM1 PUF domain R3-SPS,3.13 log2 enrichment (interaction score)
same,binding signal,PUM1 PUF domain R5-FRD,1.06 log2 enrichment (interaction score)
same,binding signal,PUM1 PUF domain R8-RRI,1.24 log2 enrichment (interaction score)
same,binding signal,PUM1 PUF domain R3-LFV,3.48 log2 enrichment (interaction score)
same,binding signal,PUM1 PUF domain R6-RHR,3.36 log2 enrichment (interaction score)
GGCUAGAACUAGUGGAUCCCCCGGCGCCCGGCGGCUCGAGCCCGGGUAAGUGUAAAUGGUCUGCAUGCCGCCGGGCGCCAUGCCUGCAGGUCGACUCUAGAAAACAUG,binding signal,PUM1 PUF domain R1-GRR,1.78 log2 enrichment (interaction score)
GGCUAGAACUAGUGGAUCCCCCGGCGCCCGGCGGCUCGAGCCCGGGUAAGUGUUAAUAGUCUGCAUGCCGCCGGGCGCCAUGCCUGCAGGUCGACUCUAGAAAACAUG,binding signal,PUM1 PUF domain R5-KFA,4.8 log2 enrichment (interaction score)
GGCUAGAACUAGUGGAUCCCCCGGCGCCCGGCGGCUCGAGCCCGGGUAAGUGUCAAUAGUCUGCAUGCCGCCGGGCGCCAUGCCUGCAGGUCGACUCUAGAAAACAUG,binding signal,PUM1 PUF domain R5-KFA,4.46 log2 enrichment (interaction score)
same,binding signal,PUM1 PUF domain R5-FRD,2.84 log2 enrichment (interaction score)
GGCUAGAACUAGUGGAUCCCCCGGCGCCCGGCGGCUCGAGCCCGGGUAAGUGUAAAUCGUCUGCAUGCCGCCGGGCGCCAUGCCUGCAGGUCGACUCUAGAAAACAUG,binding signal,PUM1 PUF domain R1-GQK,3.53 log2 enrichment (interaction score)
same,binding signal,PUM1 PUF domain R1-KYS,5.18 log2 enrichment (interaction score)
same,binding signal,PUM1 PUF domain R1-RGM,0.98 log2 enrichment (interaction score)
same,binding signal,PUM1 PUF domain R1-GRR,3.99 log2 enrichment (interaction score)
GGCUAGAACUAGUGGAUCCCCCGGCGCCCGGCGGCUCGAGCCCGGGUAAGUGUAAUUAGUCUGCAUGCCGCCGGGCGCCAUGCCUGCAGGUCGACUCUAGAAAACAUG,binding signal,PUM1 PUF domain R3-RAY,3.92 log2 enrichment (interaction score)
same,binding signal,PUM1 PUF domain R3-SPS,1.47 log2 enrichment (interaction score)
same,binding signal,PUM1 PUF domain R3-LFV,4.09 log2 enrichment (interaction score)
same,binding signal,PUM1 PUF domain R3-LRS,1.26 log2 enrichment (interaction score)
GGCUAGAACUAGUGGAUCCCCCGGCGCCCGGCGGCUCGAGCCCGGGUAAGUGAAAAUAGUCUGCAUGCCGCCGGGCGCCAUGCCUGCAGGUCGACUCUAGAAAACAUG,binding signal,PUM1 PUF domain R6-RFR,1.66 log2 enrichment (interaction score)
same,binding signal,PUM1 PUF domain R6-SWK,1.25 log2 enrichment (interaction score)
same,binding signal,PUM1 PUF domain R6-RHR,1.86 log2 enrichment (interaction score)
GGCUAGAACUAGUGGAUCCCCCGGCGCCCGGCGGCUCGAGCCCGGGUAAGCGUAAAUAGUCUGCAUGCCGCCGGGCGCCAUGCCUGCAGGUCGACUCUAGAAAACAUG,binding signal,PUM1 PUF domain R8-YWR,4.53 log2 enrichment (interaction score)
same,binding signal,PUM1 PUF domain R8-TYR,5.46 log2 enrichment (interaction score)
same,binding signal,PUM1 PUF domain R8-TFK,5.88 log2 enrichment (interaction score)
same,binding signal,PUM1 PUF domain R8-RRI,2.58 log2 enrichment (interaction score)
same,binding signal,PUM1 PUF domain R8-HYL,2.26 log2 enrichment (interaction score)
GGCUAGAACUAGUGGAUCCCCCGGCGCCCGGCGGCUCGAGCCCGGGUAAGUGCAAAUAGUCUGCAUGCCGCCGGGCGCCAUGCCUGCAGGUCGACUCUAGAAAACAUG,binding signal,PUM1 PUF domain R6-CYR,5.44 log2 enrichment (interaction score)

# Reference: PMC8384837, “Expanding the binding specificity for RNA recognition by a PUF domain”
